Assay [1] is described as follows: Quantitative High-Throughput drug screen in 47 multiple myeloma cell lines against the NCATS MIPE library collection: KMS26_JCRB cell viability assay (AID 1918975). Note: nearly all actives have a fitted effect of over 45% in size. In outline: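 Steps: seed 500 cells per well; pin-transfer MIPE 4.0 library; incubate 48 h at 37C, 5% CO2, humidified; add CellTiter-Glo, 5 min room temperature; read luminescence.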
Assay [2] in a line: Quantitative High-Throughput drug screen in 47 multiple myeloma cell lines against the NCATS MIPE library collection: MMM1_PLB cell viability assay (AID 1918976). Note: nearly all actives have a fitted effect of over 35% in size. Put shortly:
(§1)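 MIPE 4.0 approved/investigational drugs; 500 cells/well; 48 h 37 °C humidified 5% CO2; CTG luminescence readout; DMSO = 100%, media = 0% viability.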

Assay [3] in a line: Quantitative High-Throughput drug screen in 47 multiple myeloma cell lines against the NCATS MIPE library collection: MOLP8_DSMZ cell viability assay (AID 1918977). Note: nearly all actives have a fitted effect of over 45% in size. In outline: as §1
Assay [4] can be described thus: Quantitative High-Throughput drug screen in 47 multiple myeloma cell lines against the NCATS MIPE library collection: MM1S_ATCC cell viability assay (AID 1918980). Note: nearly all actives have a fitted effect of over 45% in size. Put shortly: as §1
Assay [5] in a line: Quantitative High-Throughput drug screen in 47 multiple myeloma cell lines against the NCATS MIPE library collection: MM1R_ATCC cell viability assay (AID 1918981). Note: nearly all actives have a fitted effect of over 35% in size. Put shortly: as §1
Assay [6] in a line: Quantitative High-Throughput drug screen in 47 multiple myeloma cell lines against the NCATS MIPE library collection: LP1_DSMZ cell viability assay (AID 1918982). Note: nearly all actives have a fitted effect of over 35% in size. Put shortly:
as §1

Assay [7] can be described thus: Quantitative High-Throughput drug screen in 47 multiple myeloma cell lines against the NCATS MIPE library collection: KMS28PE_JCRB cell viability assay (AID 1918983). Note: nearly all actives have a fitted effect of over 35% in size. In outline: as §1
A short description of assay [8]: Quantitative High-Throughput drug screen in 47 multiple myeloma cell lines against the NCATS MIPE library collection: NCIH929_DSMZ cell viability assay (AID 1918978). Note: nearly all actives have a fitted effect of over 35% in size. Put shortly:
as §1

Assay [9] is described as follows: Quantitative High-Throughput drug screen in 47 multiple myeloma cell lines against the NCATS MIPE library collection: L363_DSMZ cell viability assay (AID 1918984). Note: nearly all actives have a fitted effect of over 40% in size. In outline:
as §1

Assay [10] in a line: Quantitative High-Throughput drug screen in 47 multiple myeloma cell lines against the NCATS MIPE library collection: OCIMY1_PLB cell viability assay (AID 1918979). For viability: series mostly up to about 46 µM. Note: nearly all actives have a fitted effect of over 35% in size. In outline: as §1

Molecules are shown by their SMILES. Records with an inconclusive call do not appear. Activity calls are given as the source filed them. Calls come from the whole dose curve; as a rule, active = well fitted curve in the direction sought with a large enough effect; inconclusive = small, poorly fitted or top-dose-only effect, or another doubt; inactive = no such curve, though single readings can be large; an effect the other way counts as inactive or inconclusive.
Potency is the fitted concentration of half-maximal effect.

As to `Nc1nccc(Oc2ccc(NC(=O)c3c[nH]cc(-c4ccc(F)cc4)c3=O)cc2F)c1Cl`, the Potency in [1] is 33.2 µM (active); in assay [2], 23.5 µM (active); in [3] it was 20.9 µM (active); in assay [4], 1.18 µM (active); in [5], 2.35 µM (active); in assay [6] it was 18.7 µM (active). For the same compound, in assay [7], the Potency is 37.2 µM (active).
For the compound `CN(C)Cc1c(C(=O)NCCOc2ccc(C(=O)NO)cc2)oc2ccccc12`, the Potency in assay [1] is 1.05 µM (active); in [2] it was 0.59 µM (active); in [8], 1.05 µM (active); in assay [4], 0.469 µM (active); in assay [7], 0.743 µM (active); in assay [9], 0.332 µM (active).
As to `OCCCNc1cc(-c2ccnc(Nc3cccc(Cl)c3)n2)ccn1`, the Potency in assay [1] is 0.132 µM (active); in assay [2] it was 0.166 µM (active); in [8], 0.0296 µM (active); in assay [10] it was 0.235 µM (active); in [4], 0.118 µM (active); in assay [5] it was 0.0935 µM (active). In addition, the Potency in assay [6] is 0.105 µM (active); in [7], 0.148 µM (active); in assay [9] it was 0.0332 µM (active).
For the compound `COc1ccc2c(c1)CC[C@@H](CN(C)CC(=O)O)[C@H]2c1ccccc1`, the Potency in assay [1] was 1.87 µM (active); in assay [2], 14.8 µM (active); in assay [8], 5.26 µM (active); in assay [4] it was 9.35 µM (active); in [5], 3.72 µM (active); in assay [7], 4.18 µM (active). In addition, the Potency in [9] is 1.66 µM (active).
With `COc1cc2c(Oc3ccc4[nH]c(C)cc4c3F)ncnc2cc1OCCCN1CCCC1`, the Potency is 29.6 µM (active) in assay [1]; 23.5 µM (active) in [2]; 7.43 µM (active) in assay [8]; 18.7 µM (active) in assay [4]; 26.4 µM (active) in [5]; 20.9 µM (active) in assay [7].
For the compound `CC(=O)OCC(=O)[C@@]1(O)[C@H](C)C[C@H]2[C@@H]3C=C(C)C4=Cc5c(cnn5-c5ccccc5)C[C@]4(C)[C@@H]3[C@@H](O)C[C@@]21C`, the Potency is 10.5 µM (active) in [1]; 16.6 µM (active) in assay [2]; 8.33 µM (active) in [8]; 9.35 µM (active) in assay [10]; 0.0132 µM (active) in assay [4]; 9.35 µM (active) in [5]. Also, the results for the Potency in assay [7] and in assay [9] were 20.9 µM (active) and 0.0469 µM (active), respectively.
With `COc1ccc(C(=O)CC2(O)C(=O)Nc3c(Cl)ccc(Cl)c32)cc1` (configuration not stated), the Potency in assay [1] was 2.96 µM (active); in [2], 14.8 µM (active); in assay [8], 18.7 µM (active); in assay [4], 18.7 µM (active); in assay [5], 5.26 µM (active); in assay [9] it was 1.66 µM (active).
`CN1CCN(Cc2ccc(NC(=O)Nc3ccc(Oc4cc(NC(=O)C5CC5)ncn4)cc3)cc2C(F)(F)F)CC1`: the Potency is 0.418 µM (active) in assay [1]; 0.372 µM (active) in assay [2]; 0.332 µM (active) in assay [3]; 0.332 µM (active) in [4]; 0.332 µM (active) in assay [5]; 0.372 µM (active) in assay [6]. Besides, in assay [7], the Potency was 0.372 µM (active). Also, the Potency entry in assay [9] was “inactive”.
On to `CCC(=C(c1ccccc1)c1ccc(OCCN(C)C)cc1)c1ccccc1`, for which the Potency in assay [1] is 20.9 µM (active); in assay [2] it was 23.5 µM (active); in [8], 20.9 µM (active); in assay [4] it was 29.6 µM (active); in assay [5] it was 23.5 µM (active); in [7] it was 18.7 µM (active). Also, the Potency in [9] was 20.9 µM (active). For the same compound, the Potency entry in assay [10] was “inactive”.
Consider `COc1cc(C)c(Sc2cnc(NC(=O)c3ccc(CNC(C)C(C)C)cc3)s2)cc1C(=O)N1CCN(C(C)=O)CC1` (configuration not stated), for which the Potency is 14.8 µM (active) in assay [1]; 4.69 µM (active) in assay [2]; 2.96 µM (active) in assay [8]; 16.6 µM (active) in [4]; 14.8 µM (active) in [5]; 9.35 µM (active) in assay [9].
Turning to `CC1(C)CCC(c2ccc(Cl)cc2)=C(CN2CCN(c3ccc(C(=O)NS(=O)(=O)c4ccc(N[C@H](CCN5CCOCC5)CSc5ccccc5)c(S(=O)(=O)C(F)(F)F)c4)cc3)CC2)C1`, the Potency in assay [1] is 0.105 µM (active); in [2], 0.0935 µM (active); in [8], 13.2 µM (active); in [10], 7.43 µM (active); in [4], 0.332 µM (active); in assay [5], 0.187 µM (active). The Potency in assay [6] was 20.9 µM (active); in assay [7], 0.469 µM (active).
In the case of `Cc1ccc(S(=O)(=O)Nc2cc(Cl)ccc2C(=O)Nc2nc(-c3ccccc3)cs2)cc1`, the Potency is 18.7 µM (active) in assay [1]; 7.43 µM (active) in assay [2]; 20.9 µM (active) in assay [3]; 14.8 µM (active) in [4]; 9.35 µM (active) in assay [6].
`Cc1cc(Nc2nc(N[C@@H](C)c3ccc(F)cc3)c(C#N)cc2F)n[nH]1`: the Potency is 8.33 µM (active) in assay [1]; 6.62 µM (active) in assay [2]; 13.2 µM (active) in assay [8]; 20.9 µM (active) in assay [4]; 3.32 µM (active) in assay [5]; 0.935 µM (active) in [7].
On to `COc1cc2c(Oc3ccc(NC(=O)C4(C(=O)Nc5ccc(F)cc5)CC4)cc3F)ccnc2cc1OCCCN1CCOCC1`, for which the Potency in assay [1] is 16.6 µM (active); in assay [2] it was 18.7 µM (active); in assay [8] it was 2.96 µM (active); in assay [10], 14.8 µM (active); in [4], 16.6 µM (active); in assay [5], 4.18 µM (active). For the same compound, the Potency is 16.6 µM (active) in [6] and 2.96 µM (active) in assay [9].
`Nc1nc(Nc2ccc(S(N)(=O)=O)cc2)nn1C(=O)c1c(F)cccc1F`: the Potency in [1] was 7.43 µM (active); in assay [2], 10.5 µM (active); in assay [8], 4.18 µM (active); in assay [4], 7.43 µM (active); in assay [5], 6.62 µM (active); in assay [6], 8.33 µM (active). Besides, the Potency in assay [7] is 8.33 µM (active); in assay [9], 2.96 µM (active).
Turning to `Cc1nc2cnc3ccc(C#Cc4cccnc4)cc3c2n1-c1ccc(C(C)(C)C#N)cc1`, the Potency in assay [1] was 1.32 µM (active); in assay [2], 0.148 µM (active); in assay [8], 0.0264 µM (active); in assay [4], 0.0743 µM (active); in [5], 0.166 µM (active); in assay [6] it was 0.0833 µM (active).
In the case of `Nc1ccc(C(=O)c2cc3c(ccc4ccccc43)[nH]2)cc1`, the Potency is 16.6 µM (active) in [1]; 6.62 µM (active) in [2]; 18.7 µM (active) in assay [8]; 5.26 µM (active) in assay [6]; 9.35 µM (active) in assay [7].

Values taken from PubChem BioAssay (NCATS).
